Assay results: PubChem BioAssay
Active and inactive are the calls of the source.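 The calls were made as follows, unless noted: active = GFP response above 150% of the DMSO level; inconclusive = fewer than 70 events counted for a yeast strain; inactive = the rest.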

Assays:
[1] = hit retest on RPL19A-GFP reporter strain – cell-based, S. cerevisiae, flow cytometry, cherry picks, mother/daughter gates, confirmation (AID 2270;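 active = GFP response below 50% of the DMSO control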); conditions: 3 h, at 10 µM, stronger effect = lower value, 100 = same GFP as DMSO wells
[2] = yeast TOR pathway reporter LAP4-GFP change – cell-based, cherry picks, flow cytometry, mother/daughter gates, confirmation (AID 2271;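 active = GFP response above 150% of the DMSO control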;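 also: ratio of sample to DMSO plate mean so 100% equals DMSO level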); conditions: S. cerevisiae LAP4-GFP strain, 3 h, at 10 µM, stronger effect = higher value, 100 means same as DMSO control
[3] = TOR pathway reporter MEP2-GFP, retest of hits – S. cerevisiae, flow cytometry GFP, cherry picks, confirmation (AID 2272;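 active = GFP response above 150% of the DMSO control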;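 also: ratio of well signal to plate DMSO mean so 100% equals DMSO level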); conditions: S. cerevisiae MEP2-GFP strain, 3 h, at 10 µM, stronger effect = higher value
[4] = yeast AGP1-GFP fluorescence change, single-dose – cell-based, flow cytometry, S. cerevisiae, cherry picks, confirmation (AID 2273);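 also: median GFP channel fluorescence over the whole cell population gate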; conditions: S. cerevisiae AGP1-GFP strain, 3 h, at 10 µM
[5] = TOR pathway CIT2 reporter hit retest – S. cerevisiae, GFP fusion, cherry picks, mother/daughter gates, confirmation (AID 2274); conditions: S. cerevisiae CIT2-GFP strain, flow cytometry, 3 h, at 10 µM, stronger effect = higher value
[6] = reduced mouse 2C T cell binding to pMHC/ICAM-1 vesicles – MLPCN validation set, flow cytometry, LFA-1/ICAM-1 modulator project, pilot screen (AID 2523;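 active = response below a set limit, under 55% cells CD8-positive and vesicle-bound, and CD8 cells' 90th-percentile brightness under 279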;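 as to vesicle binding response: mean PE anti-B7-1 fluorescence of CD8+ cells relative to row control; 100% = QL9-loaded vesicles with DMSO vehicle in the same plate row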); conditions: 2C mouse CD8+ T cells, at 7 µM, stronger effect = lower value; double positive events: measured here: CD8+/vesicle+ event percentage
[7] = target: Integrin beta-1 (Homo sapiens) + Integrin alpha-4 (Homo sapiens) (UniProt P13612+P05556); assay: alpha4beta1 integrin LIBS antibody binding reduction – U937 cells, HUTS-21 mAb, flow cytometry, validation set, VLA-4 allosteric modulator project, pilot screen (AID 2674;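 active = inhibition above 50%, about 3 SD of the validation set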;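 also: antibody binding induced by the VLA-4 ligand LDV present at three times its Kd; 0% = LDV ligand with antibody and no compound and 100% = antibody without LDV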); conditions: HUTS-21 LIBS mAb binding, at 6.7 µM, stronger effect = higher value, binding induced by LDV ligand
Sequence of Integrin beta-1 (Homo sapiens) + Integrin alpha-4 (Homo sapiens) (P05556 whole entry, looked up): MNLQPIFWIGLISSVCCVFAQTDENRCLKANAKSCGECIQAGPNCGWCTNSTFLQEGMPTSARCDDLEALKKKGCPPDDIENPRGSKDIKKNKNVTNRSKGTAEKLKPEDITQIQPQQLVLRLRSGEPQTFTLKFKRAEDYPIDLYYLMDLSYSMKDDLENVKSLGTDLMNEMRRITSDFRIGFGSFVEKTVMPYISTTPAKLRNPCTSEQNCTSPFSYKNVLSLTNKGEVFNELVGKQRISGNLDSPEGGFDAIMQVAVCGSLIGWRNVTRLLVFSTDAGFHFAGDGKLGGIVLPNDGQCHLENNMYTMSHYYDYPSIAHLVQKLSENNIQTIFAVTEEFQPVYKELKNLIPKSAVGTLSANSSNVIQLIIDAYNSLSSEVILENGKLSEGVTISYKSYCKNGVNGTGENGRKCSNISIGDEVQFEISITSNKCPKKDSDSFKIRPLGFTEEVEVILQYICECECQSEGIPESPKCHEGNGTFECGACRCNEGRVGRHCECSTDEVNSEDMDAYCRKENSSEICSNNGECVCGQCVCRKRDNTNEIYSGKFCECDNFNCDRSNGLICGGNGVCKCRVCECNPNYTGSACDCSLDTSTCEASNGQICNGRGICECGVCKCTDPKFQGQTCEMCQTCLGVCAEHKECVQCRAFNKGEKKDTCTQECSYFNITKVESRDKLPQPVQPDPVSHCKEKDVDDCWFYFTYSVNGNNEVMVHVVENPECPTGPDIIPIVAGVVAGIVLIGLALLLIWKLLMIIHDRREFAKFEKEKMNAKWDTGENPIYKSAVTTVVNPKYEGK
Sequence of Integrin beta-1 (Homo sapiens) + Integrin alpha-4 (Homo sapiens) (P13612 whole entry, looked up): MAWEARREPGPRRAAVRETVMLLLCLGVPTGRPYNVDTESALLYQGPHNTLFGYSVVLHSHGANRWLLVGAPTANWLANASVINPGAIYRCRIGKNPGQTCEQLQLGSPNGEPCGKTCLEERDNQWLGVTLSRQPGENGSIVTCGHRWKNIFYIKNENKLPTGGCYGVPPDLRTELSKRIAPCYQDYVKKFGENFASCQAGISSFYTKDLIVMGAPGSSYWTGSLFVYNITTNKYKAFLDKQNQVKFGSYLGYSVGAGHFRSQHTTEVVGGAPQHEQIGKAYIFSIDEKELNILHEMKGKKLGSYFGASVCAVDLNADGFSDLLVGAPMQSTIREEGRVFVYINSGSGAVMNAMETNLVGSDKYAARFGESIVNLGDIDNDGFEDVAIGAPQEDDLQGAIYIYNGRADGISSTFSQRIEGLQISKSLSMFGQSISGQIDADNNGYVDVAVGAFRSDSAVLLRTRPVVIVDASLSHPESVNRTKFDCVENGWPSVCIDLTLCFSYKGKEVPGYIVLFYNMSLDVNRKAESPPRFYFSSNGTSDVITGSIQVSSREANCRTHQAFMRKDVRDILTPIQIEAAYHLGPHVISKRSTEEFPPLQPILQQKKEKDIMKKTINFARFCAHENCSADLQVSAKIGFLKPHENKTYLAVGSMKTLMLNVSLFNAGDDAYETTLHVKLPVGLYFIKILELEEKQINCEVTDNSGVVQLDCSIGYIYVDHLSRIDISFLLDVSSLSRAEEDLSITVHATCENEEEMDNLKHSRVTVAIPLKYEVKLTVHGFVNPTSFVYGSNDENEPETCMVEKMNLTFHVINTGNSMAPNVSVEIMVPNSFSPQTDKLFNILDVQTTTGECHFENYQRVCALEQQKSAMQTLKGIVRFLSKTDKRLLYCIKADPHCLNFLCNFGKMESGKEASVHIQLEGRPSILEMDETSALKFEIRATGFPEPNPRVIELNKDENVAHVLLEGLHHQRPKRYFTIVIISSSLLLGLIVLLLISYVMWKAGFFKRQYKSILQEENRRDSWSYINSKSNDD

[8] = calorie-restriction mimetic ROS inhibitors, yeast – validation compound set, pilot screen (AID 2706;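 active = superoxide response below 65% of plate, a cut near 3 SD across the whole screen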;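 also: yeast exposed to compound for one week at 30 degrees C before staining; 100% = mean of all compound wells on the same plate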); conditions: S. cerevisiae aging, superoxide DHE fluorescence; at 10 µM, stronger effect = lower value
[9] = target: Beta-adrenergic receptor kinase 1 (Homo sapiens) (UniProt P25098); assay: GRK2 binders displacing RNA aptamer, biochemical, validation, human GRK2, bead flow cytometry (AID 488806;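 active = aptamer binding inhibition above 30%, about 3 SD of noise from non-fluorescent compounds; inactive = inhibition at or below 30%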); conditions: bead-bound GRK2, FAM-aptamer displacement, at 10 µM, stronger effect = higher value
Sequence of Beta-adrenergic receptor kinase 1 (Homo sapiens) (P25098 whole entry, looked up): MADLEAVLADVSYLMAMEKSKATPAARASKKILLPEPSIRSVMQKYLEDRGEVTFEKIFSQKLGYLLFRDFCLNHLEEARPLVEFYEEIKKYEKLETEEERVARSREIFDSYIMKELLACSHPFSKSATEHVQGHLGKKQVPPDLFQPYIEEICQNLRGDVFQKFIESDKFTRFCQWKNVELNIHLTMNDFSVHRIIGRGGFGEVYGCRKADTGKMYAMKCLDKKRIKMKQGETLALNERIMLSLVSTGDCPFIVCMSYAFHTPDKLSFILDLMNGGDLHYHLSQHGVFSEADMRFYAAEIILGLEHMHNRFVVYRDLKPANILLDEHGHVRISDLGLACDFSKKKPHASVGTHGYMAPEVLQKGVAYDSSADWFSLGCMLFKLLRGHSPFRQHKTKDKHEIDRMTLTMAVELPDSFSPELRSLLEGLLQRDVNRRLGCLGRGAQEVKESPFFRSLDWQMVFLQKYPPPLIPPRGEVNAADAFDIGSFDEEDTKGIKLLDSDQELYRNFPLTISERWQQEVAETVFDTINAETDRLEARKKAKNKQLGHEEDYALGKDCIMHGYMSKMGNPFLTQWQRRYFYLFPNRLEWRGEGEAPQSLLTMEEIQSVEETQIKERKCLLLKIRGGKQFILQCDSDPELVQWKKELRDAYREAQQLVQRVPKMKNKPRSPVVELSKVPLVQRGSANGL

[10] = target: Beta-2 adrenergic receptor (Homo sapiens) (UniProt P07550); assay: agonist-induced loss of surface beta2AR – cell-based, FAP fluorogen, flow cytometry, validation set, pilot screen (AID 504459;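 active = percent response above 42, roughly 3 SD of non-fluorescent test compounds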;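 also: agonist-driven loss of surface beta2AR via internalization measured by FAP dye flow cytometry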); conditions: Am2.2-beta2AR cells, at 10 µM, stronger effect = higher value
Sequence of Beta-2 adrenergic receptor (Homo sapiens) (P07550 whole entry, looked up): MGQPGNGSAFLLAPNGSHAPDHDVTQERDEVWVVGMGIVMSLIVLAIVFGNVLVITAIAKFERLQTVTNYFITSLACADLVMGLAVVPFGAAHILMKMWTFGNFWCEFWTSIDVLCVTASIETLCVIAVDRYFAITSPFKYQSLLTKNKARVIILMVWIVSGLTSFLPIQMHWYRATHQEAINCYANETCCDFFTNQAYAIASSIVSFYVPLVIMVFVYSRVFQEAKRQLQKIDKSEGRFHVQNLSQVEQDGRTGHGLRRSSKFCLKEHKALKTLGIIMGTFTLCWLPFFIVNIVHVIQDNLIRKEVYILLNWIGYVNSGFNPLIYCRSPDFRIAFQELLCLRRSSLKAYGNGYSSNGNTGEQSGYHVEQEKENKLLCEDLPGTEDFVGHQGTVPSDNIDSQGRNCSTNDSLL

[11] = target: AP-2 complex subunit beta (Homo sapiens) (UniProt P63010); assay: beta-arrestin/AP2 interaction blockers – biochemical, validation set, GST-AP2 beads, flow cytometry, pilot screen (AID 504541;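 active = inhibition above 54%, about 3 SD of non-fluorescent compounds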;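 also: AP2 carries R879A mutation and is captured from E. coli lysate; bead-bound FITC arrestin peptide fluorescence measuring arrestin peptide binding to AP2; 0% = DMSO wells and 100% = excess unlabeled arrestin peptide control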); conditions: FITC arrestin peptide, at 10 µM, stronger effect = higher value, AP2 beta2 appendage fragment, R879A mutant
Sequence of AP-2 complex subunit beta (Homo sapiens) (P63010 whole entry, looked up, the tested form may be a part, one chain of several): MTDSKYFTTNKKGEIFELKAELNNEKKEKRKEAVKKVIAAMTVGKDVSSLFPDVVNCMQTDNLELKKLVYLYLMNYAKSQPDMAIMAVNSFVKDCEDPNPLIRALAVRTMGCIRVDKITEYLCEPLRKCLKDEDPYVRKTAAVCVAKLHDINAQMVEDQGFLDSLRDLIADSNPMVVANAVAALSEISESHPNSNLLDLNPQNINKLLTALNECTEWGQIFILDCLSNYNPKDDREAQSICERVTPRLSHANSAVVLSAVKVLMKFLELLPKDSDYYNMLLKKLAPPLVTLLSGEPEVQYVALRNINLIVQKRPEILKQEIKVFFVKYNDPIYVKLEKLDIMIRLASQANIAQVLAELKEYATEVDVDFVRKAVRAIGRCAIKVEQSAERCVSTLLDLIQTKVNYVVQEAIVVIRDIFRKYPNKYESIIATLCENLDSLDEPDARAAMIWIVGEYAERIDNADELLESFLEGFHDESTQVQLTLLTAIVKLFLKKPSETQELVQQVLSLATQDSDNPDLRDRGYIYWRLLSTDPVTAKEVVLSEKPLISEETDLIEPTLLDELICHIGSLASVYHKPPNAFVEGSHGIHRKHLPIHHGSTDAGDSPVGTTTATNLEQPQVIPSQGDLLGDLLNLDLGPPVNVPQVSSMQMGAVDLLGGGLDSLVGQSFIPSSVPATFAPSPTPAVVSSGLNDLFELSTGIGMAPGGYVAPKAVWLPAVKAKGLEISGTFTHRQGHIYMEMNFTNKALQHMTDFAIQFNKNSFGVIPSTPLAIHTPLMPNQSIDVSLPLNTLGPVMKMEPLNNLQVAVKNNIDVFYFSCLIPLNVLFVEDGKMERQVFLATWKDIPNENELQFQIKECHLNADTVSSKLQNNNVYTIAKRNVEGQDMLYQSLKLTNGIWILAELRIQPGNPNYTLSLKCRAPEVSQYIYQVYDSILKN

[12] = cytosolic pH regulators acting via V-ATPase – S. cerevisiae, pHLuorin, HTS validation (AID 504600; in the data active = response above about 15%;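 also: plate controls were DMSO for no effect and reference compound for full effect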); conditions: V-ATPase proton transport, at 10 µM, stronger effect = higher value
[13] = tested on: anti-desmoglein-3 scFv antibody binding to human DSG3; assay: blockers of pathogenic pemphigus antibody–desmoglein-3 binding – biochemical, validation compound set, bead-based, flow cytometry, pilot screen (AID 588368;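 active = binding below the plate cutoff, the plate median minus 3 SD, with a reading above zero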;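 also: signal is the median channel fluorescence of bead-bound GFP antibody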); conditions: Protein G beads, DSG3-Fc, scFv-GFP binding, at 10 µM, stronger effect = lower value
[14] = Nile Red efflux blockade in pump-expressing yeast – validation compound set, multiplex, phenotypic, pilot screen (AID 588506;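 active = efflux inhibition above 0.42, the validation set average plus 4 SD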;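 also: Nile Red retained in cells so higher fluorescence means more efflux inhibition; 0 = negative control wells and 1 = enniatin B 25 µM full block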); conditions: S. cerevisiae pump-expressing triplex, Nile Red efflux flow cytometry; at 10 µM; stronger effect = higher value; the pumps come from Candida albicans
[15] = target: ATP-binding cassette sub-family B member 6 (Homo sapiens) (UniProt Q9NP58); assay: blockers of ABCB6-driven porphyrin uptake – K562-ABCB6 cells, flow cytometry, validation set, pilot screen (AID 588550;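 active = inhibition above the screen-wide mean plus 3 SD, about 51%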;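 also: 0% = DMSO wells and 100% = benzethonium chloride 70 µM positive control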); conditions: K562-ABCB6 porphyrin accumulation, 1 h, at 10 µM, stronger effect = higher value
Sequence of ATP-binding cassette sub-family B member 6 (Homo sapiens) (Q9NP58 whole entry, looked up): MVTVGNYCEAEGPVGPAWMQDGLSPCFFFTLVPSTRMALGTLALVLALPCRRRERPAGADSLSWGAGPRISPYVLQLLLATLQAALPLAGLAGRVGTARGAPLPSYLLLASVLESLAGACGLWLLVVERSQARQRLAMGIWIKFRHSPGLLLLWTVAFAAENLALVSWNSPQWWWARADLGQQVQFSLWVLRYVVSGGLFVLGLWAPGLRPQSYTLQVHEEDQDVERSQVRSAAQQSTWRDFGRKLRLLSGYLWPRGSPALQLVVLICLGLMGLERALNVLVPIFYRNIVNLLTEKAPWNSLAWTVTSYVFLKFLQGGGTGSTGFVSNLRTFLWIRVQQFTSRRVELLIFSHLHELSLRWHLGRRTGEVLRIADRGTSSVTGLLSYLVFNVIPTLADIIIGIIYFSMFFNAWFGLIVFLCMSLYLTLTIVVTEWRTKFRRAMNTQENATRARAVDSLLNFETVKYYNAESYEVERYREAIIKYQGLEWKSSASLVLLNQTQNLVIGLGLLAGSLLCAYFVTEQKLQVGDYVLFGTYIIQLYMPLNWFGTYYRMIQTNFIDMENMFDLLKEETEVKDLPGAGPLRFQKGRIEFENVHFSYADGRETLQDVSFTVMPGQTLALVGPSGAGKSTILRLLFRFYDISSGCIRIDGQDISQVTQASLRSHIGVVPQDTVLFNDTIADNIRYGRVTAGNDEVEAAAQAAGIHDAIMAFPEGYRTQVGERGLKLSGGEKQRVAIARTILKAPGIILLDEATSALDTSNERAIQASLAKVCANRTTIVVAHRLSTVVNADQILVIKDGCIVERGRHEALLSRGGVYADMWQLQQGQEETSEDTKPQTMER

[16] = AML differentiation inducers, ER-HoxA9 marrow cells – cell-based, GFP/MAC1 double positive, flow cytometry, validation set, primary screen (AID 588685;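 active = differentiation response of at least 50%, scaled between solvent and reference control, from cells with both markers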;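 also: compound exposure lasts four days before antibody staining and flow analysis; 0% = DMSO wells and 100% = 5 µM fulvestrant positive control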); conditions: stronger effect = higher value, normalized: vehicle 0, fulvestrant 100
[17] = measured here: daughter cell gate
[18] = measured here: mother cell gate

COc1ccccc1/C=C/C(=O)c1ccc(Cl)cc1
inactive: GFP response vs DMSO [1] 102% | GFP response relative to DMSO [2] 92.6% | GFP response vs DMSO [3] 97.8% | GFP response, % of DMSO [4] 98.9% | GFP response, % of DMSO [5] 103%

COc1cc2c3c(c1)C1(C(=O)N3C(C)(C)C=C2C)C(C#N)=C(N)Oc2cc(C)oc(=O)c21 (centres undefined)
active: differentiation response [16] 79.2%
inactive: vesicle binding response [6] 172% | inhibition [7] 2.3% | superoxide response (% of plate) [8] 96.8% | aptamer binding inhibition [9] -1% | response [10] -71.3% | inhibition [11] -6.4% | response [12] -0.54% | binding (% of control) [13] 110% | efflux inhibition (fraction of control) [14] 0.4 | inhibition [15] 5%
60.1%: double positive events [6]

Cc1cccc(N=c2oc3cc(O)ccc3cc2C(N)=O)c1
inactive: GFP response vs DMSO [1] 96.5% | GFP response relative to DMSO [2] 100% | GFP response vs DMSO [3] 106% | GFP response, % of DMSO [4] 102% | GFP response, % of DMSO [5] 108%
90.5%: GFP response, % of DMSO [5, 17]

CCN(CC)CCCN(C(=O)c1cccs1)c1nc(-c2ccc(OC)cc2)cs1
101%: GFP response, % of DMSO [5, 17] | GFP response, % of DMSO [5, 18]
inactive: GFP response vs DMSO [1] 104% | GFP response relative to DMSO [2] 98.7% | GFP response vs DMSO [3] 109% | GFP response, % of DMSO [4] 98% | GFP response, % of DMSO [5] 107%

CCOC(=O)C1C(=O)CC(C)(O)C(C(=O)OCC)C1/C=C/c1ccccc1 (centres undefined)
inactive: vesicle binding response [6] 115% | inhibition [7] 2.93% | superoxide response (% of plate) [8] 96.1% | aptamer binding inhibition [9] 2% | response [10] 4.95% | inhibition [11] 1.5% | response [12] -0.5% | binding (% of control) [13] 102% | efflux inhibition (fraction of control) [14] -0.07 | inhibition [15] -11% | differentiation response [16] -10.4%
61.6%: double positive events [6]

COc1ccc(Cl)cc1C(=O)NCCc1ccc(S(=O)(=O)NC(=O)NC2CCCCC2)cc1
inactive: vesicle binding response [6] 155% | inhibition [7] -10.5% | superoxide response (% of plate) [8] 114% | aptamer binding inhibition [9] 4% | response [10] -18.8% | inhibition [11] 3.88% | response [12] -2.06% | binding (% of control) [13] 101% | efflux inhibition (fraction of control) [14] -0.28 | inhibition [15] 8% | differentiation response [16] -10.4%
60.4%: double positive events [6]

O=C(NOC(=O)c1ccccc1)c1ccccc1
inactive: GFP response vs DMSO [1] 108% | GFP response relative to DMSO [2] 118% | GFP response vs DMSO [3] 130% | GFP response, % of DMSO [4] 88.2% | GFP response, % of DMSO [5] 113%
103%: GFP response, % of DMSO [5, 17]
96.6%: GFP response, % of DMSO [5, 18]

Cc1ccc(C(=O)NC(=S)NCCCN2CCOCC2)cc1
inactive: vesicle binding response [6] 172% | inhibition [7] 5.49% | superoxide response (% of plate) [8] 96% | aptamer binding inhibition [9] 4% | response [10] 1.89% | inhibition [11] 4.05% | response [12] 5.81% | binding (% of control) [13] 103% | efflux inhibition (fraction of control) [14] -0.38 | inhibition [15] 13% | differentiation response [16] -0.82%
66.2%: double positive events [6]

Fc1ccc(C2Nc3cccc4cccc(c34)N2)cc1
inactive: GFP response vs DMSO [1] 98.2% | GFP response relative to DMSO [2] 106% | GFP response vs DMSO [3] 97.8% | GFP response, % of DMSO [4] 95.4% | GFP response, % of DMSO [5] 97.8%

CC(C)(C)c1ccc(C(O)CCCN2CCC(C(O)(c3ccccc3)c3ccccc3)CC2)cc1 (centres undefined)
64.6%: double positive events [6]
active: superoxide response (% of plate) [8] 54.7% | response [10] 74.7% | response [12] 16.5% | efflux inhibition (fraction of control) [14] 0.59
inactive: vesicle binding response [6] 199% | inhibition [7] 38.9% | aptamer binding inhibition [9] -1% | inhibition [11] 2.19% | binding (% of control) [13] 112% | inhibition [15] 10% | differentiation response [16] 0.92%

O=C(Nc1ccccc1)OCC1CCCN2CCCCC12 (centres undefined)
80%: double positive events [6]
active: differentiation response [16] 63%
inactive: vesicle binding response [6] 511% | inhibition [7] -0.27% | superoxide response (% of plate) [8] 93.9% | aptamer binding inhibition [9] -2% | response [10] -23.8% | inhibition [11] -10.6% | response [12] 1.1% | binding (% of control) [13] 112% | efflux inhibition (fraction of control) [14] -0.04 | inhibition [15] 16%

CC(=O)O[C@H]1CC[C@H]2[C@@H]3CCc4cc(O)ccc4[C@H]3CC[C@]12C
inactive: vesicle binding response [6] 234% | inhibition [7] 15.9% | superoxide response (% of plate) [8] 80.4% | aptamer binding inhibition [9] 1% | response [10] -33% | inhibition [11] 6.38% | response [12] 2.35% | binding (% of control) [13] 101% | efflux inhibition (fraction of control) [14] 0.21 | inhibition [15] 5% | differentiation response [16] -1.05%
58.2%: double positive events [6]

CCCN1C[C@H](CSC)C[C@@H]2c3cccc4[nH]cc(c34)C[C@H]21
58.9%: double positive events [6]
inactive: vesicle binding response [6] 167% | inhibition [7] -8.78% | superoxide response (% of plate) [8] 77.2% | aptamer binding inhibition [9] -1% | response [10] -19.4% | inhibition [11] 1.85% | binding (% of control) [13] 105% | efflux inhibition (fraction of control) [14] 0 | inhibition [15] -37% | differentiation response [16] -10.9%
active: response [12] 78.5%

CN(C)CCCN(C(=O)c1cccs1)c1nc(-c2ccccc2)cs1
inactive: GFP response vs DMSO [1] 98% | GFP response relative to DMSO [2] 90.7% | GFP response vs DMSO [3] 102% | GFP response, % of DMSO [4] 100% | GFP response, % of DMSO [5] 101%

C=C(C)COc1ccc(-c2nc(N)ncc2-c2ccc(OC)cc2)c(O)c1
inactive: vesicle binding response [6] 43.9% | inhibition [7] 20.3% | superoxide response (% of plate) [8] 111% | aptamer binding inhibition [9] 1% | response [10] -10.8% | inhibition [11] -4.84% | response [12] 1.42% | binding (% of control) [13] 92% | efflux inhibition (fraction of control) [14] -0.45 | inhibition [15] 4% | differentiation response [16] -9.53%
55.6%: double positive events [6]

O=C(O)CSC1CC(=O)N(c2ccc(Cl)cc2)C1=O (centres undefined)
inactive: GFP response vs DMSO [1] 93.1% | GFP response relative to DMSO [2] 102% | GFP response vs DMSO [3] 108% | GFP response, % of DMSO [4] 97.3% | GFP response, % of DMSO [5] 104%
90.5%: GFP response, % of DMSO [5, 17]
